Drawing on the supplement of paper PMC6555819, this text covers PBM binding z-score for 6 sequences.

What all share (assay): PBM binding z-score (relative to random genomic background probes); higher = stronger binding; sequences stand for … in GC…GCGATTGACAGCGTAGAATGAAGG
In test [1] the test system is FXR:RXRa (NR concentration 270 nM, RXRa partner concentration 90 nM). The gist of the method:
(§1)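 Scanned fluorescence from custom Agilent 4×180K protein-binding microarrays was regression-normalized. Binding z-scores use random background probes as reference. Ligand-free nuclear receptor dimers were incubated on the arrays for 1 h and detected with antibodies against each partner (one per run).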

The subject of test [2] is LXRa:RXRa (NR concentration 270 nM, RXRa partner concentration 90 nM). In a few lines:
as §1

For test [3], the system named is LXRa homodimer (NR concentration 270 nM). In a few lines: as §1
Test [4] relates to LXRb:RXRa (NR concentration 270 nM, RXRa partner concentration 90 nM). The gist of the method: as §1
The test system of test [5] is LXRb homodimer (NR concentration 270 nM). In a few lines: as §1
Test [6] has as its system PPARa:RXRa (NR concentration 270 nM, RXRa partner concentration 90 nM). The gist of the method:
as §1

The test system of test [7] is PPARg:RXRa (NR concentration 180 nM, RXRa partner concentration 90 nM). The gist of the method: as §1
The subject of test [8] is PPARg:RXRa 270nM:90nM, anti-RXR (NR concentration 270 nM, RXRa partner concentration 90 nM). The gist of the method: as §1
For test [9], the system named is PPARg:RXRa 30nM:10nM, anti-RXR (NR concentration 30 nM, RXRa partner concentration 10 nM). The gist of the method: as §1
Test [10] has as its system PPARg:RXRa 90nM:30nM, anti-RXR (NR concentration 90 nM, RXRa partner concentration 30 nM). The gist of the method: as §1
Test [11] concerns PPARg:RXRa DBDmut IVT, anti-RXR (DBD mutation: RXRa K156A/R161A, NR concentration 270 nM, RXRa partner concentration 90 nM). In a few lines: as §1
The test system of test [12] is PPARg:RXRa IVT, anti-PPARg (NR concentration 270 nM, RXRa partner concentration 90 nM). In a few lines:
as §1

Test [13] relates to PPARg DBDmut:RXRa IVT, anti-PPARg (DBD mutation: PPARg1 K132A/R137A, NR concentration 270 nM, RXRa partner concentration 90 nM). In a few lines:
as §1

In test [14] the test system is PPARg DBDmut IVT, anti-PPARg (DBD mutation: PPARg1 K132A/R137A, NR concentration 270 nM). In a few lines:
as §1

For test [15], the system named is PPARg homodimer (NR concentration 180 nM). The gist of the method: as §1
Test [16] has as its system PXR:RXRa (NR concentration 270 nM, RXRa partner concentration 90 nM). The gist of the method:
as §1

In test [17] the test system is PXR homodimer (NR concentration 270 nM). In a few lines: as §1
Test [18] concerns RARa:RXR (NR concentration 270 nM, RXRa partner concentration 90 nM). In a few lines: as §1
Test [19] deals with RARa homodimer (NR concentration 270 nM). In a few lines:
as §1

Test [20] deals with RARb:RXRa (NR concentration 270 nM, RXRa partner concentration 90 nM). The gist of the method:
as §1

For GCGACTGGGGCATGAGCAGGTTACCATAACTTAA, the PBM binding z-score in test [1] was -0.261; in test [2], -0.325; in test [3], -0.638; in [4] it was 0.484; in [5], -1.12; in test [6], 1.1. For the same sequence, the PBM binding z-score was 1.08 in test [7]; 1.11 in test [8]; -0.134 in test [9]; 0.437 in test [10]; 3.82 in [11]; 3.4 in [12]. Further, the PBM binding z-score is -0.58 in [13]; -0.475 in test [14]; 0.287 in [15]; 0.134 in test [16]; -0.328 in test [17]; 0.416 in test [18]. Besides, the figures for the PBM binding z-score in test [19] and in [20] were -0.578 and 0.781, respectively.

As to TCTTGTAGATCAATGGTTAAGAAAGCCGAAGCCT, the PBM binding z-score in test [1] was 0.494; in test [2], 0.359; in [3], -0.126; in [4] it was -0.0354; in test [5], -0.123; in test [6], 0.608. Further, the PBM binding z-score was 0.23 in [7]; 2.48 in [8]; 3.07 in test [9]; 2.99 in test [10]; 1.89 in [11]; 0.567 in test [12]. Further, the PBM binding z-score in [13] is 0.47; in test [14], 0.225; in test [15], -0.106; in [16], 0.039; in [17] it was -0.283; in test [18], 0.142. In addition, the PBM binding z-score is 0.324 in test [19] and -0.236 in test [20].

For CTACCAATGTGAACAAGGTCGTTGATTACTATTC, the PBM binding z-score in test [1] amounted to 0.783; in test [2], 1.15; in [3], 0.608; in [4] it was 1.83; in test [5], 0.441; in test [6] it was 1.51. In addition, the PBM binding z-score in test [7] was found to be 0.331; in test [8] it was 0.322; in test [9], 0.12; in test [10] it was 0.449; in test [11], 0.604; in test [12] it was 0.639. The PBM binding z-score was 0.446 in test [13]; 0.752 in test [14]; 0.968 in test [15]; 1.99 in test [16]; 1.41 in [17]; 1.89 in [18]. The values for the PBM binding z-score in [19] and in [20] were 1.01 and 0.831, respectively.

Regarding GCTATTGGTTGAAAGGGCAACCGAATGATTCTCG, the PBM binding z-score in test [1] was 0.353; in test [2] it was 0.664; in test [3], -0.156; in test [4], 0.954; in [5], -0.225; in test [6], 2.36. Also, the PBM binding z-score in [7] amounted to 2.29; in [8], 4.34; in test [9] it was 1.94; in [10], 4.37; in [11] it was 0.217; in test [12] it was 0.624. For the same sequence, the PBM binding z-score in [13] is 0.114; in test [14], -0.668; in [15] it was 0.512; in test [16] it was 0.73; in [17], 0.0657; in test [18], 1.48. For the same sequence, the figures for the PBM binding z-score in test [19] and in test [20] were 0.176 and 1.87, respectively.

In the case of TCCGCTAGGTCAACGATGGTCAGCTAATCTGCTA, the PBM binding z-score in [1] is 2.89; in test [2], 2.67; in test [3], 0.0246; in [4], 1.54; in test [5], -0.303; in test [6], 3.09. The PBM binding z-score in test [7] is 2; in test [8], 2.53; in test [9], 1.82; in test [10], 2.22; in test [11], 3.72; in test [12], 3.71. Besides, the PBM binding z-score was -0.291 in test [13]; -0.242 in test [14]; 0.617 in test [15]; 1.19 in [16]; -0.762 in [17]; 1.69 in test [18]. The PBM binding z-score in test [19] was -0.297; in [20], 4.13.

On to ATCTCTAGGTAAGACTCAGTTCAGTGAGGAACGC, for which the PBM binding z-score in test [1] was 0.151; in test [2] it was 0.565; in [3], 0.658; in [4], -0.0789; in test [5], 0.649; in [6], 0.134. Further, the PBM binding z-score in [7] amounted to 0.166; in test [8] it was 0.25; in [9] it was 0.0695; in [10], 0.181; in [11], 1.94; in test [12], 1.26. For the same sequence, the PBM binding z-score in test [13] was determined as 0.558; in test [14], 0.604; in test [15] it was 0.314; in test [16], 0.836; in test [17] it was 1.56; in test [18], 0.193. In addition, the PBM binding z-score is 0.359 in test [19] and 0.376 in test [20].
